# Source: PubChem (several laboratories)
# Sampled rows, rich in hits. Any-hit rate of the full collection: about 3.9%.
# Bead autofluor – compound fluorescence in toxin protease inhibitor counterscreen; compound autofluorescence counterscreen, microsphere flow cytometry; hits give high values; fluorescence intensity (test concentration not listed); 360,000 tested, 3.1% active; AID 624483; in the data active means fluorescence intensity above about 16000; inconclusive means no clear call, values can overlap the other calls
# VHR inh abs – VHR1 phosphatase inhibitors, primary screen, biochemical, absorbance, uHTS; Dual specificity protein phosphatase 3 (Homo sapiens), P51452; AID 1654, 2009; inhibition, % at 13.3 µM; recombinant VHR phosphatase, pNPP absorbance; 290,000 tested, 0.52% active; in the data active means inhibition above about 50%
# BoNT A protease – BoNT/A light chain protease inhibitors, primary screen, biochemical, flow cytometry, MLPCN library; Botulinum neurotoxin type A light chain protease (Clostridium botulinum A str. ATCC 3502); multiplex microsphere protease substrate cleavage; inhibition, % at 10 µM; 360,000 tested, 0.17% active; further: plate controls were buffer without enzyme for full effect and enzyme alone for no effect
# BoNT-F LC inh – BoNT/F light chain protease inhibitors, primary screen, biochemical, flow cytometry, MLPCN library; Multiplex microsphere protease cleavage assay; inhibition, % at 10 µM; 360,000 tested, 0.22% active; in the data active means inhibition above about 35%, passing the limit was not always enough; inconclusive means no clear call, values can overlap the other calls; further: plate controls were buffer without enzyme for full effect and enzyme alone for no effect
# SARS 3CLpro inh – SARS-CoV 3CLpro protease inhibitors, primary screen, biochemical, quenched FRET; Replicase polyprotein 1ab (Severe acute respiratory syndrome coronavirus), P0C6X7; recombinant SARS-CoV 3CLpro, quenched FRET peptide cleavage; inhibition, % at 6 µM; 290,000 tested, 0.14% active; in the data active means inhibition above about 12%
# Anthrax LF inh2 – Bacillus anthracis LF protease inhibitors, primary screen, biochemical, multiplex microsphere, MLPCN library; multiplex microsphere protease cleavage assay; Lethal factor (Bacillus anthracis), P15917; inhibition, % at 10 µM; 360,000 tested, 0.12% active; further: plate controls were buffer without enzyme for full effect and enzyme alone for no effect
# * hit, by the source's call; ? = inconclusive; . = no result shown. Unless noted, no stated cut-off is given here; in the data, active means inhibition above about 30%; inconclusive means no clear call, values can overlap the other calls; inactive means below that.
SMILES,Bead autofluor,VHR inh abs,BoNT A protease,BoNT-F LC inh,SARS 3CLpro inh,Anthrax LF inh2
CNC(=O)C1=C(C)n2c(nc3ccccc32)NC1c1ccc(OC)cc1 (configuration not stated),7418,-20,1,-3,-1,-4
CCOC(=O)N(C)c1c(CC)nc2c(OCc3ccccc3)cccn12,4500,.,-1,-4,.,2
CCn1c(=O)n(CC)c2cc(N3CCCC3)c(NC(=O)c3ccccc3OC)cc21,5358,52*,0,-4,-1,-2
COc1cccc(/C=N/NC(=O)c2cc(C34CC5CC(CC(C5)C3)C4)[nH]n2)c1,2889,30,0,1,2,-2
CNC(=O)c1cc2ccc(OC)cc2oc1=O,4349,-2,-1,-10,2,-2
COc1ccccc1CNC(=O)c1cnccn1,17158*,24,-3,-4,2,-6
C1=C(CCNCc2ccccc2)CCCC1,23029*,19,?,-5,-5,-2
Cc1cc(OC(C)C(=O)NCc2ccccn2)c2c(C)c(C)c(=O)oc2c1 (configuration not stated),4681,30,-2,-3,0,-3
O=C(CCNC(=O)c1ccccc1)NNC(=O)COc1ccccc1Cl,4610,.,0,-4,.,-8
O=C(Cc1ncc(C(F)(F)F)cc1Cl)NCc1ccco1,4322,20,-1,2,5,-2
COc1ccccc1NC(=O)CSc1nccc(=O)[nH]1,21630*,-1,?,-5,2,0
COc1ccc(C2=NS(=O)(=O)N(C)C(C(=O)Nc3ccc(C(C)=O)cc3)=C2)cc1OC,5442,-6,1,2,-3,0
Cc1ccc(NC(=O)CCC(=O)NNC(=O)c2ccccc2[N+](=O)[O-])c(C)c1,3457,2,-1,-11,1,-2
COc1ccc(N2CCN(C(CNC(=O)C3CCCCC3)c3ccco3)CC2)cc1 (configuration not stated),5163,.,2,-9,.,0
N#Cc1ccc(OCc2c(-c3ccccc3)nnn2CC(=O)O)cc1,3991,.,0,-7,.,1
Cc1nc(C)c(C(=O)N2CCCC(C(=O)c3cc(F)ccc3F)C2)s1 (configuration not stated),6685,8,-4,-10,-2,0
CCc1ccc2c(c1)CCCN2C(=O)c1ccccc1C(=O)O,19882*,-12,4,-4,1,-1
CC1CC(C)CN(CC(=O)c2c[nH]c3ccccc23)C1 (configuration not stated),7467,-8,2,36*,-3,0
COc1ccc(CC(=O)N2CCNC2=O)cc1,19689*,-15,2,2,-5,-2
CCOc1ccccc1C1C(C#N)=C(N)Oc2cc(C)n(C)c(=O)c21 (configuration not stated),21644*,17,?,5,-8,0
CCCCC(=O)N(Cc1ccc(F)cc1)C1CCS(=O)(=O)C1 (configuration not stated),5173,-4,0,7,-1,-3
Cc1ccc(N(Cc2ccccc2)C(=O)c2ccc(S(=O)(=O)N3CCOCC3)cc2)cc1,27784*,.,-121,-177,.,-24
Cc1ccc(Cn2c(N)c(S(=O)(=O)c3cccs3)c3nc4ccccc4nc32)cc1,18251*,13,7,7,-12,1
O=C1CCc2cc(S(=O)(=O)Nc3cccc(F)c3)cc3c2N1CC3,?,.,3,-12,.,-1
CCOC(=O)c1[nH]nc(C(=O)c2ccc(Br)cc2)c1O,18245*,24,4,4,0,-6
SMILES,Bead autofluor,VHR inh abs,BoNT A protease,BoNT-F LC inh,SARS 3CLpro inh,Anthrax LF inh2
CN(Cc1ccccc1)C(=O)CSc1nnc(-c2ccco2)n1-c1ccccc1,19956*,2,-2,0,-3,-1
CC(=O)OCC1OC(n2c(-c3ccc(Cl)cc3)ccc(C#N)c2=S)C(OC(C)=O)C(OC(C)=O)C1OC(C)=O (configuration not stated),3644,.,0,-2,.,-2
CC(=O)O[C@]1(C(C)=O)CC[C@H]2[C@@H]3C=CC4=CC(=O)C=C[C@]4(C)[C@H]3CC[C@@]21C,3147,-24,-3,2,0,10
O=C(CCc1ccc(S(=O)(=O)NCc2ccccc2)cc1)NCC1CCCO1 (configuration not stated),2118,-7,0,-10,-1,-1
Cn1c(=O)c2c(n(C)c1=O)n(C)c(=O)n2C,5510,.,0,-9,.,6
COc1ccccc1C(=O)c1nc2ccccc2n1C,2992,58*,-2,-3,-5,7
Cc1cc(C)c(S(=O)(=O)N2CCN=C2c2ccccc2)cc1C,22172*,27,-1,-4,-1,-2
O=c1[nH]c(SCc2ccc(F)cc2Cl)nc2ccccc12,2047,19,-1,-1,2,-1
Cc1cc(C(=O)NCc2cccs2)c(C)o1,19810*,12,0,-1,0,-3
COc1ccc(C(=O)NC(=S)Nc2ccc(S(=O)(=O)Nc3cc(OC)nc(OC)n3)cc2)cc1,3342,17,-7,-30,8,-4
CCOC(=O)N1CCN(C(=O)COC(=O)Cc2ccc(Cl)cc2)CC1,5618,17,0,2,-3,2
O=[N+]([O-])c1cc(S(=O)(=O)Nc2cccc(C(F)(F)F)c2)ccc1-n1nnc2ccccc21,2550,2,-1,-5,8,0
O=[N+]([O-])c1c(NCCCO)cc(Sc2nc3ccccc3s2)c2nonc12,23409*,2,?,2,3,-2
O=C(c1ccccc1)c1ccc(C(=O)N2CCOCC2)cc1,3028,27,1,2,-4,-2
COc1ccc(NC2CCCN(C(=O)CCc3ccncc3)C2)cc1OC (configuration not stated),6228,54*,-2,4,-8,-1
CCc1ccc(C(C)(O)C(CN2CCOCC2)c2ccccc2)cc1 (configuration not stated),3675,9,-1,9,2,-5
COc1cc(C(=O)NC2CCN(CC(=O)Nc3cccc(C)c3C)CC2)cc(OC)c1OC,3530,-4,3,-3,-9,-5
CCc1nc(SCC(=O)c2ccc3c(c2)OCCO3)c2ccccc2n1,22675*,-2,1,0,-2,-2
Cc1ccc2[nH]c(C)c(/C=C/c3cc[n+](C)cc3)c2c1,11493,24,-17,32,-8,1
COc1ccc(OC)c(S(=O)(=O)NCc2ccccc2)c1,16582*,13,-1,-6,-5,-3
